# Laboratory results reported in PubChem BioAssay.
# The source made the active and inactive calls.
# Legend:
# [1] = test system: Human papillomavirus type 1a protein E7 (residues 44-93); assay: small molecules binding HPV E7 44-93 – biochemical, small-molecule microarray, residues 44-93, 635 nm fluorescence, primary screen (AID 1108); conditions: fluorescence 635 nm, higher = more signal;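 also: E7 fragment applied at 1 µg/mL in TBST for 1 h at 4 C; score combines spot fluorescence with its signal to noise ratio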
# [2] = hepatitis C replication reporter changes, two-sided – Huh7 cells, luciferase reporter, HCV replication inhibitor project, primary screen (AID 1109); conditions: Huh7 HCV replicon luciferase reporter, 48 h; higher = more signal;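 also: huh7 hepatoma cells harbouring a luciferase neomycin HCV replicon reporter; luciferase luminescence as measure of HCV replicon replication; test concentration not given here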
# [3] = target: Left-right determination factor 2 (Homo sapiens) (UniProt O00292); assay: small molecules binding LEFTY2 protein – biochemical, small-molecule microarray, 635 nm fluorescence scan, primary screen (AID 1110); conditions: higher = more signal
# Left-right determination factor 2 (Homo sapiens), sequence (O00292 whole entry, looked up): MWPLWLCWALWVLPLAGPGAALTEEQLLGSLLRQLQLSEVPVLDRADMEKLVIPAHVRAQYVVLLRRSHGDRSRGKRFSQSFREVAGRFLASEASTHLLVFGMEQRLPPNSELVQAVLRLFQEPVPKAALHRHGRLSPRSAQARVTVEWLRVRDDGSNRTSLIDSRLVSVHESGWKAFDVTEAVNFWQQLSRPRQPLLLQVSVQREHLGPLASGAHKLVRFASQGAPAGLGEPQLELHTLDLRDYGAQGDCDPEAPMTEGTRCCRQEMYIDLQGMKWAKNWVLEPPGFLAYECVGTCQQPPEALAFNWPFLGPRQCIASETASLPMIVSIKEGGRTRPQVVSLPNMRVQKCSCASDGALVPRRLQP
# [4] = target: Calmodulin-1 (Homo sapiens) (UniProt P0DP23); assay: small molecules binding calmodulin-1 with EGTA – biochemical, small-molecule microarray, Cy5-labelled CALM1, profiling panel (AID 1111); conditions: Cy5-CALM1 binding fluorescence, higher = more signal;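 also: labelled calmodulin applied in Tris saline Tween buffer holding calcium plus EGTA and DTT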
# [5] = target: Calmodulin-1 (Homo sapiens) (UniProt P0DP23); assay: small molecules binding Ca-loaded calmodulin-1 – biochemical, small-molecule microarray, Cy5-labelled CALM1, plus calcium, artefact control for SMM control-protein annotation, profiling panel (AID 1112); conditions: Cy5-CALM1 binding fluorescence, higher = more signal;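 also: score merges spot fluorescence with signal to noise from triplicate slides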
# [6] = probe aWnt5a binding to arrayed compounds – biochemical, biotinylated probe, 635/667 nm fluorescence, primary screen (AID 1113); conditions: small-molecule microarray, higher = more signal;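 also: score merges 667 nm fluorescence intensity with signal-to-noise per printed feature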
# [7] = probe aShh binding to arrayed compounds – biochemical, biotinylated probe, 635/667 nm fluorescence, primary screen (AID 1114); conditions: small-molecule microarray, higher = more signal;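 also: probe is biotin-labelled aShh protein from a stem cell growth factor screen; measures binding of labelled protein to compounds printed on the slide; score merges feature fluorescence at 667 nm with signal-to-noise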
# [8] = probe aNog binding to arrayed compounds – biochemical, biotinylated probe, 635/667 nm fluorescence, primary screen (AID 1115); conditions: small-molecule microarray, higher = more signal;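 also: probe is biotinylated aNog protein used at 0.15 µg/mL for 1 h at 4 C; z-score combines 667 nm fluorescence of each spot with its signal to noise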
# [9] = target: Torsin-1A-interacting protein 1 (Homo sapiens) (UniProt Q5JTV8); assay: compound microarray binding of lysate hLAP1 – cell lysate, small-molecule microarray, COS7 lysate, 635/667 nm fluorescence, primary screen (AID 1116); conditions: 635 nm fluorescence, higher = more signal
# Torsin-1A-interacting protein 1 (Homo sapiens), sequence (Q5JTV8 whole entry, looked up): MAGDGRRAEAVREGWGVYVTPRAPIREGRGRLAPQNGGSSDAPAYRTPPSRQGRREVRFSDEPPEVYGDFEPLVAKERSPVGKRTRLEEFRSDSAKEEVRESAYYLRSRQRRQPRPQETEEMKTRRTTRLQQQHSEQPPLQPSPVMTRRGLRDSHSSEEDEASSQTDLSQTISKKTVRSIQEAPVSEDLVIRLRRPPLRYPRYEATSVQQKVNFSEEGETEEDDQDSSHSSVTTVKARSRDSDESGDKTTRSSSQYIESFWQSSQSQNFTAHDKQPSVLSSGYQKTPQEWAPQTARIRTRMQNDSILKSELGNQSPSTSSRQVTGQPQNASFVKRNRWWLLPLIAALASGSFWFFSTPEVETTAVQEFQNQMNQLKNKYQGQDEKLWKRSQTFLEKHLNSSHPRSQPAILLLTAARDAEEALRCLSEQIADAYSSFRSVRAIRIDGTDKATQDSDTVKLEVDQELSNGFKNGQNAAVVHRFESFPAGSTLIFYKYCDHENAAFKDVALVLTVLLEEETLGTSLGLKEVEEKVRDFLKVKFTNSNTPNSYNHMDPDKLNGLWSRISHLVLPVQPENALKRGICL
# [10] = target: Alpha-bungarotoxin (Bungarus multicinctus) (UniProt P60615); assay: compounds binding labelled alpha-BTX control protein – biochemical, small-molecule microarray, Alexa647 label, 635/667 nm fluorescence, artefact control for SMM control protein annotation, profiling panel (AID 1117); conditions: alpha-BTX-A647 binding fluorescence, higher = more signal
# Alpha-bungarotoxin (Bungarus multicinctus), sequence (P60615 whole entry, looked up): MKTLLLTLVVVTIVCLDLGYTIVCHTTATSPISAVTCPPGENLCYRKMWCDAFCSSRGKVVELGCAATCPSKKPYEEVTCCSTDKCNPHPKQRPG
# Albumin (Bos taurus) = Albumin (Bos taurus) (UniProt P02769); assay: compounds binding labelled BSA control protein – biochemical, small-molecule microarray, Alexa647 label, 635/667 nm fluorescence, artefact control for SMM control protein annotation, profiling panel (AID 1118); conditions: BSA-A647 binding, fluorescence 635 nm, higher = more signal;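 also: score merges 667 nm emission intensity and signal-to-noise per printed compound spot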
# Albumin (Bos taurus), sequence (P02769 whole entry, looked up): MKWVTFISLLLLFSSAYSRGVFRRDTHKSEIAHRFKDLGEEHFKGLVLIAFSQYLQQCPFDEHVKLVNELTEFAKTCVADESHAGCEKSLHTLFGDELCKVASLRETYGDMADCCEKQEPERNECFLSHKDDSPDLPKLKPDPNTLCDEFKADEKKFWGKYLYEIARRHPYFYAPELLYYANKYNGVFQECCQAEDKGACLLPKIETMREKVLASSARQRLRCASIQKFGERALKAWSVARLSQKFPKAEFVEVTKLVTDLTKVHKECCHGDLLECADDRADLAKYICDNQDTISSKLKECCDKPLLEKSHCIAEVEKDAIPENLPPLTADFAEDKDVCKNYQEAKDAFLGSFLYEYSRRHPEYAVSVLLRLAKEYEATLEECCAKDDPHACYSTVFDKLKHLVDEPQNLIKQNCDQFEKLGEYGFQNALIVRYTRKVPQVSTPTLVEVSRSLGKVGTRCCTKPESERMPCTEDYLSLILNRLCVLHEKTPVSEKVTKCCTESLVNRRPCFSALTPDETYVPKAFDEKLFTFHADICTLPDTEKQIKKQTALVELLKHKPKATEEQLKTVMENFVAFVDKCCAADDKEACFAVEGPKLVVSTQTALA
# [11] = probe aXIP binding to arrayed compounds – biochemical, NeuroSMM set, 635/667 nm fluorescence, primary screen (AID 1119); conditions: small-molecule microarray, higher = more signal, called active from +8 up or from −8 down;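 also: probe is the protein aXip251-270 applied at 1 µg/mL to compound-printed slides; binding of probe to printed compounds measured as 667 nm fluorescence plus signal to noise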
# [12] = probe aNOTCH3 binding on compound microarray – biochemical, small-molecule microarray, 635/667 nm fluorescence, primary screen (AID 1120); conditions: higher = more signal;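 also: probe is a biotin-tagged antibody raised against NOTCH3 rather than NOTCH3 protein; score merges spot fluorescence near 667 nm with spot signal to noise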
# [13] = probe aNOTCH2 binding on compound microarray – biochemical, small-molecule microarray, 635/667 nm fluorescence, primary screen (AID 1121); conditions: higher = more signal;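 also: score merges feature fluorescence read at 667 nm with its signal to noise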
# [14] = target: Carbonic anhydrase 2 (Homo sapiens) (UniProt P00918); assay: compounds binding carbonic anhydrase 2 – biochemical, small-molecule microarray, Alexa647-labelled CAII, profiling panel (AID 1122); conditions: CAII-A647 binding fluorescence, higher = more signal
# [15] = COS7 lysate on small-molecule microarray, probe aHis, 635 nm (AID 1123); conditions: COS7 cell lysate, fluorescence, higher = more signal;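 also: z-score combines 667nm fluorescence intensity with signal-to-noise per printed compound spot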
# [16] = probe aLAP1 signal on lysate-treated microarray – cell lysate, small-molecule microarray, COS7 lysate, primary screen (AID 1124); conditions: probe aLAP1, fluorescence, higher = more signal;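 also: lysate comes from COS7 cells expressing LAP1 and is applied at 0.3 µg/mL; score merges spot fluorescence near 667 nm with signal-to-noise over triplicate slides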
# Sam68 (KHDRBS1) = assay: compounds binding KHDRBS1 protein – biochemical, small-molecule microarray, 635 nm fluorescence, primary screen (AID 1125); conditions: higher = more signal;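 also: score merges 667 nm channel intensity with signal to noise over triplicate slides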
# [17] = test system: Chordin-like protein 2 (CHRDL2); assay: compounds binding chordin-like 2 – biochemical, small-molecule microarray, 635 nm fluorescence, primary screen (AID 1126); conditions: fluorescence 635 nm, higher = more signal;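 also: printed compound slides probed with Chrdl2 protein at 4 µg/mL for 1 h at 4 C; score merges 667 nm emission intensity with signal to noise over three replicate slides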
# [18] = target: Concanavalin-A (Canavalia ensiformis) (UniProt P02866); assay: compounds binding concanavalin A lectin – biochemical, small-molecule microarray, Alexa647 label, 635 nm, artefact control for SMM control protein annotation, primary screen (AID 1127); conditions: ConA-A647 binding fluorescence, higher = more signal;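 also: z combines 667 nm emission intensity with signal-to-noise across three replicate slides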
# Concanavalin-A (Canavalia ensiformis), sequence (P02866 whole entry, looked up): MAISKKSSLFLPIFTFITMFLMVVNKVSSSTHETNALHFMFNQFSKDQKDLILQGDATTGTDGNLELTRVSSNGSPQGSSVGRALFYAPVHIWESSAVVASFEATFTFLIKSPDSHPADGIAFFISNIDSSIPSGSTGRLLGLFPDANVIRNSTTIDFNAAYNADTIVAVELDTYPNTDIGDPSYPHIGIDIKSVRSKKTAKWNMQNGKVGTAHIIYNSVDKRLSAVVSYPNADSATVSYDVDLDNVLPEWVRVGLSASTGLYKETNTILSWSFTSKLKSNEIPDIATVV
Structure (SMILES),composite z-score [1],z-score [2],composite z-score [3],composite z-score [4],composite z-score [5],composite z-score [6],composite z-score [7],composite z-score [8],composite z-score [9],composite z-score [10],composite z-score (Albumin (Bos taurus)),composite Z-score [11],composite z-score [12],composite z-score [13],composite z-score [14],composite z-score [15],composite z-score [16],composite z-score (Sam68 (KHDRBS1)),composite z-score [17],composite z-score [18]
COc1ccc([Si](C)(C)[C@@H]2[C@@H](CC(=O)N(CCO)Cc3ccccc3)O[C@]3(C(=O)N(C)c4c(Br)cc(C)cc43)[C@H]2C)cc1,1.26,-4.3,0.661,-0.87,-1.13,0.168,-0.399,-0.406,0.13,0.0978,0.597,0.0128 (inactive),-0.0918,-0.124,0.154,0.741,0.231,0.649,1.4,-0.126
CCCNC(=O)[C@@H]1c2ccccc2C(=O)N(CC23CC4CC(CC(C4)C2)C3)[C@H]1c1ccc(CO)cc1,0.772,-1.15,1.03,0.992,0.489,0.189,0.265,0.697,0.986,0.88,0.472,0.39 (inactive),0.0702,0.0521,0.395,1.98,0.12,1.29,0.781,1.09
CCCN1C(=O)[C@@H]2Cc3c([nH]c4ccccc34)[C@@H](c3cccc(O)c3)N2C1=O,0.672,-0.197,0.326,0.0779,-0.346,-0.176,-0.221,-0.0737,-0.489,0.414,-0.17,-0.12 (inactive),-0.0967,-0.0859,-0.112,0.207,1.36,0.65,0.426,0.46
COCCOC(=O)N1C(=O)[C@@]2(c3cc(C#CCC(C(=O)OC)C(=O)OC)ccc31)[C@H](C(=O)N1CCCCCCC1)[C@H]1C(=O)O[C@H](c3ccccc3)[C@H](c3ccccc3)N1[C@@H]2c1ccc(O)cc1,1.37,-0.586,0.485,1.1,0.624,0.244,-0.0422,2.33,0.166,1.3,-0.0345,0.604 (inactive),0.996,0.222,0.387,2.34,2.4,1.31,1.29,0.783
C[C@@H]1ON(c2ccccc2)[C@H](c2ccccc2)[C@H]1C(=O)N1C(=O)OC[C@H]1Cc1ccccc1,1.06,-0.782,0.567,-0.137,-0.542,0.765,-0.304,-0.282,0.28,0.327,0.215,0.477 (inactive),-0.0057,-0.14,0.303,0.514,-0.0985,0.885,0.447,0.603
CC(C)C[C@@H]1NC(=O)[C@@H]2C[C@H](C(=O)NCc3ccc(F)cc3)[C@H](c3ccc(O)cc3)N2C1=O,1.11,-0.738,0.1,1.35,-0.166,-0.147,0.191,-0.319,1.03,0.896,-0.674,0.63 (inactive),-0.222,-0.126,0.47,2.61,0.38,0.425,0.448,1.18
CCC[C@@H]1C[C@@]1(CCC)[C@@H](NC(=O)c1ccco1)c1ccc(Cl)cc1,-1.06,-0.49,-0.936,-0.177,0.0344,-0.252,0.254,0.756,-0.678,-0.0776,-0.638,-0.392 (inactive),-0.173,-0.0324,-0.464,-0.241,-0.0117,-1.48,-0.493,-0.517
CC(C)NC(=O)[C@@]1(Cc2ccccc2I)c2ccccc2C(=O)N(Cc2ccccc2C(F)(F)F)[C@H]1c1ccc(CO)cc1,-0.358,-1.47,-0.0083,0.503,0.377,-0.096,-0.012,0.647,0.506,0.565,0.263,0.0307 (inactive),0.059,0.0509,0.71,1.47,0.896,0.63,0.107,0.548
COC(=O)[C@]1(Cc2ccccc2CN=[N+]=[N-])N=C(c2ccc(OCCCO)cc2)O[C@@H]1c1ccccc1,-1.61,-3.19,-1.63,-0.103,0.128,-0.228,-0.0793,-0.361,-1.18,1.13,-0.312,0.667 (inactive),-0.122,-0.0194,0.563,0.243,-0.779,-0.776,-0.928,0.694
CC(C)CCC[C@@H](C)[C@H]1CC[C@@]2(C)C3=C(CC[C@]12C)[C@@]1(C)CC[C@H](OC(=O)C(C)(C)C)C(C)(C)C1CC3 (stereo not given in full),0.506,-0.435,0.502,0.0548,-0.718,-0.0792,-0.134,-0.705,-0.0812,0.448,-0.0648,-0.598 (inactive),-0.0396,-0.191,-0.0485,1.25,-0.0838,0.657,0.547,0.632
